Sampled rows, rich in hits. Any-hit rate of the full collection: about 2.8%.
PI5P4Ka inh: qHTS for Inhibitors of phosphatidylinositol 5-phosphate 4-kinase (PI5P4K) | Phosphatidylinositol 5-phosphate 4-kinase type-2 alpha (Homo sapiens), P48426 | PI5P4Kalpha enzyme, ADP-Glo luminescence, 60 min; active compounds read low | max response, % | AID 652105, 2013 | hit rate 1.2% among 330,000; active = max response of -50% or lower; inconclusive = between -30% and -50%; inactive = -30% or higher; also: value at the top dose of about 77 µM
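ADP-Glo luminescence end-point after a 60 min room-temperature kinase reaction. PI5P4Kalpha and substrate in HEPES pH 7.4 buffer with EGTA, 0.1% CHAPS and 5% DMSO; ATP at 5 microM final.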
POLB inh: qHTS Assay for Inhibitors of DNA Polymerase Beta; AID 485314, 2010; P06746; hit rate 1.3% among 340,000; Pol beta primer extension/strand displacement, fluorescence kinetic; Potency, µM (titrated, usually from 114 µM), most hits filed as inhibitors
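Kinetic readout of DNA synthesis with strand displacement by Pol beta. Compound and 10 nM enzyme sit 15 min at room temperature; 50 nM substrate starts the reaction, read immediately and at 10 min.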
FEN1 inh-1: qHTS Assay for the Inhibitors of Human Flap endonuclease 1 (FEN1) | Recombinant FEN1 flap cleavage, fluorescence, 15 min | AID 588795, 2011 | hit rate 0.35% among 390,000 | P39748 | Potency, µM (highest dose often 114 µM), usual class: inhibitors; also: nearly all actives have a fitted effect of over 65% in size
Target sequence (P39748 whole entry, looked up): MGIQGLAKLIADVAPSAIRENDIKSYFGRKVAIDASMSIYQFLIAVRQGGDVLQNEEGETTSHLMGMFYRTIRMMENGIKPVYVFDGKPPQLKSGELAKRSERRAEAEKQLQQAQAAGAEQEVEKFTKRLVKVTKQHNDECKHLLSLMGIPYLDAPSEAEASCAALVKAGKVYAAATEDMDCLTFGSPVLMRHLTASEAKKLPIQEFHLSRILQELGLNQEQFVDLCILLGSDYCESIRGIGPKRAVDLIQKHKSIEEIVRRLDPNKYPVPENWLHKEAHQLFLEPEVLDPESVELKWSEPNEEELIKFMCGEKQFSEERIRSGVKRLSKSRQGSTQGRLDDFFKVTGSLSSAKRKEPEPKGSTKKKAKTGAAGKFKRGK
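FEN1 at 10 nM, compound pretreatment for 15 min (room temperature), 50 nM final substrate to initiate; endpoint reads at 0 and 15 min; DMSO-only plates used as vehicle background.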
Pol iota inh: qHTS for Inhibitors of Polymerase Iota; hit rate 1% among 390,000; Pol iota fluorescent replication assay, 10 min; Potency, µM (top dose mostly 115 µM), hits mostly inhibitors
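Pol iota at 10 nM preincubated 15 min with compounds at room temperature; reaction started with fluorescent substrate, 50 nM final. Fluorescence read kinetically at 0 and 10 min; buffer-only wells as negative control.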
Pol kappa inh-1: qHTS for Inhibitors of Polymerase Kappa | purified Pol kappa, fluorescent DNA synthesis assay, 10 min | Potency, µM (series often up to 107 µM), usual class: inhibitors | hit rate 0.53% among 400,000
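Pol kappa 10 nM + cpd, 15 min RT; start w/ substrate 50 nM final; fluorescence kinetic read, 0 and 10 min. Neg ctrl: buffer, no enzyme.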
Pol eta inh-1: qHTS for Inhibitors of Polymerase Eta; recombinant Pol eta, fluorescent DNA replication assay; AID 588591, 2011; DNA polymerase eta (Homo sapiens), Q9Y253; hit rate 1.2% among 390,000; Potency, µM (top dose mostly 114 µM), hits mostly inhibitors
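Fluorescent replication assay: 50 nM final substrate added after a 15 min room-temperature compound preincubation with 10 nM enzyme. Signal taken at 0 min and again at 10 min.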
PGK validate: qHTS for inhibitors of Phosphogylcerate Kinase: Hit Validation Screen; Potency, µM (top dose mostly 57.5 µM), actives largely listed as inhibitors; hit rate 79% among 500; TbPGK coupled GAPDH assay, Kinase-Glo luminescence; shares compounds with Pol kappa inh-1; also: nearly all actives have a fitted effect of over 65% in size
Pol iota confirm: qHTS for Inhibitors of Polymerase Iota: Confirmatory Assay for Cherry-picked Compounds | Potency, µM, most hits filed as inhibitors | hit rate 77% among 1,500 | Pol iota primer extension, TAMRA/BHQ fluorescence | shares compounds with Pol kappa inh-1
GALK confirm: Confirmation Assay for Inhibitors of Human Galactokinase (GALK); shares compounds with Pol eta inh-1; purified GALK, Kinase-Glo ATP depletion luminescence; Potency, µM (doses to about 115 µM), actives largely listed as inhibitors; hit rate 70% among 150
GALK redox cs: Confirmatory Assay for Inhibitors of Human Galactokinase (GALK): Phenol-HRP redox assay counterscreen; Phenol red-HRP H2O2 redox cycling, absorbance 600 nm; Potency, µM (titrated, usually from 115 µM), actives largely listed as inhibitors; shares compounds with Pol eta inh-1; hit rate 40% among 150; AID 2035, 2009
HEK293 viability: Secondary Assay for Inhibitors of Human Galactokinase (GALK): HEK-293 Cell Viability Assay | shares compounds with Pol eta inh-1 | HEK-293 viability, ATP luminescence (CellTiter-Glo), 24/48 h | Potency, µM (top dose mostly 46.1 µM), most hits filed as inhibitors | hit rate 10% among 170 | AID 2547, 2010
Pol kappa inh-2: qHTS for Inhibitors of Polymerase Kappa: Confirmatory Assay for Cherry-picked Compounds | purified Pol-kappa, fluorescent strand-displacement substrate | hit rate 76% among 920 | Potency, µM, usual class: inhibitors | shares compounds with Pol eta inh-1
Pol eta inh-2: qHTS for Inhibitors of Polymerase Eta: Confirmatory Assay for Cherry-picked Compounds; Pol eta primer extension, TAMRA/BHQ fluorescence, 10 min; hit rate 64% among 2,600; Potency, µM, hits mostly inhibitors; shares compounds with Pol eta inh-1
FEN1 inh-2: qHTS Assay for the Inhibitors of FEN1: Confirmatory Assay for Cherry-picked Compounds; shares compounds with FEN1 inh-1; FEN1 flap cleavage, TAMRA/BHQ2 fluorogenic DNA substrate; Potency, µM, usual class: inhibitors; hit rate 79% among 880; also: nearly all actives have a fitted effect of over 60% in size
A number is an active result; . = inactive; ? = inconclusive; / = not tested or not shown; [ ] = dose if it differs, or a comment. Unless noted, calls follow the shape of the dose curve; as a rule, active = well fitted curve in the direction sought with a large enough effect; inconclusive = small, poorly fitted or top-dose-only effect, or another doubt; inactive = no such curve, though single readings can be large; an effect the other way counts as inactive or inconclusive.

SMILES	PI5P4Ka inh	POLB inh	FEN1 inh-1	Pol iota inh	Pol kappa inh-1	Pol eta inh-1	Pol iota confirm	Pol eta inh-2	FEN1 inh-2	others
COc1ccc(C(=O)Nc2cc(-c3nc4ccccc4s3)ccc2OC)cc1	/	.	.	.	.	.	/	/	/
Cn1cnnc1SCc1ccc(C(=O)N/N=C(/CCC(=O)O)c2ccc(C(C)(C)C)cc2)cc1	.	/	.	.	.	.	/	/	/
C=CCc1cccc2cc(C(=O)Nc3ccc(S(=O)(=O)Nc4nnc(CC)s4)cc3)c(=O)oc12	.	.	40µM	8.9µM	.	10µM	?	30	85	Pol kappa inh-2=38
O=C(O)c1ccc(S(=O)(=O)/N=C2\C=C(Nc3ccccc3F)C(=O)c3ccccc32)cc1	?	44.7µM	44.7µM	1.12µM	?	8.91µM	21.2	21.3	?	GALK confirm=7.49µM;GALK redox cs=4.21µM;HEK293 viability=12.5µM
COC(=O)c1ccccc1-c1c2ccc(=N)cc-2oc2cc(N)ccc12	.	/	28.2µM	79.4µM	28.2µM	50.1µM	23.8	75.7	67.5	Pol kappa inh-2=47.4
O=C(CN1C(=O)/C(=C/c2ccccc2F)Sc2ccccc21)NCC1CCCO1 (stereo unspecified)	.	.	.	.	.	.	/	/	/
CCN(CC(=O)Nc1ccc(NC(C)=O)cc1)C(=O)CSc1ncnc2sc(C)c(C)c12	?	/	.	?	.	?	/	?	/
C[C@H](CO)N1C[C@H](C)[C@@H](CN(C)C(=O)Nc2ccc3c(c2)OCO3)Oc2ccc(NC(=O)Cn3cnnn3)cc2C1=O	.	/	.	.	.	.	/	/	/
CCCc1c(C)[nH]c2ccc(C(=O)O)cc2c1=S	?	?	45µM	6.3µM	32µM	3.2µM	17	5.4	43
CCOc1ccc(NC(=O)Cn2nnc(C(=O)NCCc3ccccc3)c2N)cc1	/	?	.	?	?	?	/	/	/	Pol kappa inh-2=?
O=c1c(O)cccc2cc(O)c(O)c(O)c12	-83	0.16µM	?	?	0.89µM	.	27	19	24	PGK validate=0.26µM;Pol kappa inh-2=24
C=CCc1cccc2cc(C(=O)Nc3ccc(F)cc3)c(=O)oc12	.	.	.	.	.	.	/	/	/
CN(C1CCCCC1)S(=O)(=O)c1ccc2c(c1)c(=O)c(C(=O)NCc1ccccc1Cl)cn2C	/	.	.	.	.	.	/	/	/
NCc1cn(Cc2ccccc2)nc1-c1ccccc1	/	/	.	.	.	/	/	/	/
COc1ccc(OC)c(-c2nnc3n2N=C(c2ccc(OC)c(OC4CCCC4)c2)CS3)c1	/	/	.	.	.	.	/	/	/
CCOc1cc(C2Nc3ccccc3-c3nnc(SCc4ccccc4)nc3O2)ccc1OC (stereo unspecified)	/	.	.	.	.	.	/	/	/
O=C(O)c1ccccc1NS(=O)(=O)c1ccc(N/N=C/c2cccc(O)c2O)c([N+](=O)[O-])c1	?	/	40µM	10µM	28µM	3.2µM	34	30	48	PGK validate=12µM
CN(C)CCNc1ccc2ncn3c4ccc(O)cc4c(=O)c1c23	.	/	8.9µM	79µM	22µM	?	12	/	4.8	Pol kappa inh-2=9.5
O=c1cc(-c2cccc(O)c2)oc2cc(O)ccc12	/	/	/	/	.[19.4 µM]	/	/	/	/
CCOC(=O)C1=C(C)N=c2s/c(=C/c3ccc(OCC(=O)O)cc3)c(=O)n2C1c1ccc(F)cc1 (stereo unspecified)	.	56.2µM	?	17.8µM	.	?	75.2	/	84.9	Pol kappa inh-2=?
CCN(CC)CCOc1ccc2c(c1)C(=NO)c1cc(OCCN(CC)CC)ccc1-2	/	40µM	13µM	20µM	?	?	75	/	8.5
Nc1ccc2cc3[nH]c4cc(N)ccc4c3nc2c1	-58.9	/	11.2µM	8.91µM	15.8µM	4.47µM	18.9	/	12
NS(=O)(=O)c1ccc(N=Nc2c[nH]c(=O)c(O)c2)cc1	-63	?	?	14µM	?	22µM	/	54	?	PGK validate=18µM
Cn1c(=O)c2sccc2n2c(CCC(=O)NCc3ccc(F)cc3)nnc12	/	.	.	.	.	.	/	/	/
Nn1c(SCC(=O)Nc2ccc(N3CCOCC3)cc2)nnc1-c1ccccc1F	.	/	.	.	.	.	/	/	/
O=C(c1cc([N+](=O)[O-])[nH]n1)N1CCSCC1	.	.	.	.	.	.	/	/	/
CC1(C(=O)NCc2cccc(Cl)c2)Cc2c(-c3ccc4c(c3)OCO4)ccnc2O1 (stereo unspecified)	.	/	/	/	/	/	/	/	/
COc1ccc2nc(C)cc(N/N=C/c3cccc(OC)c3O)c2c1	.	?	14µM	?	79µM	?	30	27	9.5	Pol kappa inh-2=?
C[C@H]1c2cccc(O)c2C(O)=C2C(=O)[C@]3(O)C(O)=C(C(N)=O)C(=O)[C@@H](N(C)C)C3[C@@H](O)C21 (stereo partly specified)	.	/	.	.	.	.	/	/	/
